# The whole screen tested about 360,000 compounds, of which about 4,500 (1.2%) were called active. The sample as a whole holds a higher share of actives than the screen did. Values without a mark were called inactive. No stated cut-off is given here; in the data, active means inhibition above about 30%; inactive means the rest.
# Assay: inhibition of GDH and TPI enzymes – biochemical, absorbance, full deck, artefact control for M. tuberculosis FBA inhibitor project, primary screen (AID 588335);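 further: 0% = DMSO wells and 100% = wells lacking the enzyme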
# Details: GDH-TPI coupled enzyme counterscreen, NADH absorbance; at 4.8 µM; active compounds read high
row,SMILES,inhibition
1,Cc1c(Cl)c([N+](=O)[O-])nn1Cc1ccc(C(=O)N/N=C\c2cc(Cl)ccc2O)o1,4.27%
2,CCOC(=O)c1sc(/N=C/Nc2nc(C)c(C(=O)OCC)s2)nc1C,0.95%
3,COc1cccc(/C=C(/CC(=O)Nc2ccc(N3CCOCC3)cc2)c2nc3ccccc3s2)c1,32.1% (active)
4,C=CCNC(=O)COc1coc(CN2CCN(Cc3ccccc3)CC2)cc1=O,-4.97%
5,CCC(C)(C)c1ccc(Oc2ccc(NC(=O)COC(=O)C3=COCCO3)cc2)cc1,-7.05%
6,O=C(Oc1cccc(N2C(=O)C3C4c5ccccc5C(c5ccccc54)C3C2=O)c1)c1ccco1 (centres undefined),10.9%
7,Cc1cn(C)c(=O)n(C)c1=O,-2.08%
8,Cc1occc1C(=O)N/N=C/c1ccc(-c2cccc([N+](=O)[O-])c2)o1,34% (active)
9,O=C(C[C@H]1C(=O)N(c2ccc(F)c(F)c2)C[C@@H]1Cc1ccccc1)Nc1ccccc1,-1.2%
10,Cc1cccc2nc(CNc3ccc(F)cc3)cn12,10.8%
11,Cc1ccc(C(=O)COC(=O)CCCC(=O)NC2CCCCC2)cc1[N+](=O)[O-],-3%
12,CCc1nnc(NC(=O)[C@@H](NC(=O)c2cccc(C)c2)C(C)C)s1,-6.25%
13,Clc1cccc(-c2nc3nc4ccccc4nc3n2Cc2ccco2)c1,33.2% (active)
14,CCCSc1nc2sc3c(c2c(=O)n1-c1ccc(OC)cc1)CCN(C)C3,14.5%
15,COc1ccc(/C=N/Nc2nc3ccccc3o2)cc1OC,44.1% (active)
16,O=C(O)CC(Cc1ccccc1)C(=O)Nc1ccc([N+](=O)[O-])cc1 (centres undefined),19.3%
17,CN1CCCc2cc(C#N)c(=O)[nH]c21,34.1% (active)
18,COc1ccc(C(=O)N2CCN(c3ncccn3)CC2)cc1S(=O)(=O)N1CCOCC1,3.64%
19,CN1C(CC(=O)Nc2ccc(Br)cc2)c2ccccc2CC1(C)C (centres undefined),2.84%
20,COCCN(CCOC)S(=O)(=O)c1ccc(C(=O)Nc2nc3c(s2)CCc2ccccc2-3)cc1,9.74%
21,CCOC(=O)Cn1c(=O)n(Cc2ccc(OC)cc2)c(=O)c2cccnc21,5%
22,O=C(COc1cc2oc(=O)c3c(c2cc1Cl)CCC3)NCCCN1CCOCC1,21.4%
23,CC/C(=N\NC(=O)c1ccccc1Cl)c1ccc(Br)s1,16.7%
24,O=C(COc1ccc2ccc(=O)oc2c1)NCC(O)c1ccccc1 (centres undefined),7.87%

row,SMILES,inhibition
1,CCn1c(NC(=O)c2ccccc2)c(-c2cccs2)c(=O)c2ccccc21,32% (active)
2,CCCOc1cccc(C(=O)NCCCNC(=O)c2cccnc2)c1,-5.19%
3,CN(C)S(=O)(=O)c1cccc(NC(=O)COc2ccc3ccccc3c2)c1,0.32%
4,CC(=O)Nc1nc(C)c(-c2csc(Nc3ccc(S(N)(=O)=O)cc3)n2)s1,33.8% (active)
5,CCOC(=O)[C@H]1CCC[C@@H](NS(=O)(=O)c2ccc(NC(C)=O)cc2)C1,-3.39%
6,Cc1cc(/C=N/Nc2ccc([N+](=O)[O-])cn2)c(C)n1-c1cccc(C(=O)O)c1,38% (active)
7,COc1ccc(CNC(=O)c2c(C)cc(=O)oc2C)cc1OC,5.96%
8,Cc1nc2ccc(S(=O)(=O)N(C)CC(=O)NC(C)c3ccccc3)cc2s1 (centres undefined),14.8%
9,COc1cccc(C(=O)Nc2nnc(S(=O)(=O)N3CCOCC3)s2)c1,23.5%
10,O=S(=O)(Cc1nnnn1-c1ccccc1)c1ccccc1,-3.16%
11,CC(C)CNC(=O)C(=O)NCC(c1ccc2c(c1)OCO2)N1CCOCC1 (centres undefined),-0.84%
12,O=C(NCCCN1CCN(c2ccc(F)cc2)CC1)Nc1ccc([N+](=O)[O-])cc1,21.2%
13,CN(C)/C=C1\C=C(c2ccccc2)OC1=O,17.7%
14,COc1ccc(CC(=O)c2ccc(O)cc2O)cc1OC,26.1%
15,O=C(N/N=C/c1ccc(O)cc1)/C(=C/c1ccc([N+](=O)[O-])cc1)NC(=O)c1ccccc1,39% (active)
16,Cc1cc(C(=O)N/N=C/c2ccc(O)c([N+](=O)[O-])c2)c(C)n1-c1ccc(F)cc1,51.7% (active)
17,CSc1ccc(-c2c(C#N)c(N)nc3c2c(C)nn3-c2ccccc2)cc1,21.3%
18,O=C(NCC1CCCO1)/C(=C/c1ccc(Cl)cc1)NC(=O)c1ccccc1 (centres undefined),0%
19,CC1(C)CC(=O)C/C(=N\NC(=O)c2cccs2)C1,17.8%
20,Cc1ccc(C(=O)N/C(=C/c2cccs2)C(=O)N2CCCCC2)cc1,1.16%
21,Cc1cc(Br)ccc1NC(=S)NC1CCCC1,13.7%
22,COc1ccc(S(=O)(=O)N2CCN(C(=O)c3cccs3)CC2)cc1OC,-5.51%
23,COCCNc1nc(N)c([N+](=O)[O-])c(NCCO)n1,26.7%
24,Cc1ccc(C(=O)N/C(=C/c2ccc(-c3cccc([N+](=O)[O-])c3)o2)C(=O)NCCCN(C)C)cc1,58.5% (active)

row,SMILES,inhibition
1,C/C(=C\C(=O)c1ccccc1)Nc1cccc(O)c1,8.48%
2,CCn1c(Cc2ccc(OC)cc2)nnc1SCC(=O)Nc1ccc(N2CCOCC2)cc1,-0.78%
3,O=C(Cn1nnc(-c2ccccc2)n1)N/N=C/c1ccc(-c2ccc(Cl)cc2)o1,11.2%
4,Cc1ccc(N2CCN(S(=O)(=O)N(C)C)CC2)cc1Cl,8.64%
5,Cc1ccccc1-n1c(C)cc(/C=N/NC(=O)c2ccc(CN3CCOCC3)cc2)c1C,18.1%
6,COc1ccc(N2C(=O)/C(=C\c3ccco3)N=C2SCC(N)=O)cc1Cl,8.83%
7,Cc1ccc(C)c(S(=O)(=O)N(C)c2ccc(OC(=O)C3CCN(C(=O)c4ccc(F)cc4)CC3)cc2)c1,-2.88%
8,CC(=NNC(N)=O)C1CC2CCC1CC2 (centres undefined),4%
9,Cc1ccc2cc(/C=N/NC(=O)[C@@H]3CCCN3)c(Cl)nc2c1,33.2% (active)
10,CCOc1cc(/C=C2\SC(N3CCCC(C)C3)=NC2=O)ccc1O (centres undefined),14.5%
11,COc1ccccc1C(=O)NC(=S)Nc1ccc(N2CCOCC2)cc1,19.6%
12,COc1ccccc1NC(=O)CSc1nc2sc3c(c2c(=O)n1-c1ccccc1)CCN(C)C3,33.1% (active)
13,Cc1ccc2c(O)c(Cc3ccccc3)c(=O)[nH]c2n1,12.7%
14,CCc1nnc(NC(=O)CCC(=O)N2CCN(c3cc(C)ccc3C)CC2)s1,-2.21%
15,CC(C=Cc1ccccc1)=NNS(=O)(=O)c1ccc([N+](=O)[O-])cc1,25.4%
16,O=C(CCCCO)c1ccc(O)c(Cl)c1,29.1%
17,COC(=O)C1=NN(c2ccccc2)C2C(=O)N(c3ccccc3OC)C(=O)C12 (centres undefined),21%
18,CCc1nnc(NC(=O)/C=C/c2ccc(C)o2)s1,40.7% (active)
19,COc1cc(NC(=O)C2=CC(c3ccc(C)cc3)=NS(=O)(=O)N2C)cc(OC)c1OC,27.7%
20,O=c1c2ccccc2[nH]c(=S)n1-c1cccc(Cl)c1,9.09%
21,O=C(CNCc1cccs1)Nc1cc(S(=O)(=O)N2CCCC2)ccc1Cl,2.39%
22,CCCCN(C(=O)c1ccc2ccccc2c1)c1c(N)n(CCCC)c(=O)[nH]c1=O,1.27%
23,CCN(CC)CCCNC(=O)c1ccc2c(=O)n(Cc3ccc4c(c3)OCO4)c(=S)[nH]c2c1,3.66%
24,O=C(NCc1nnc(SCC(=O)N2CCCc3ccccc32)o1)c1ccccc1F,11.2%

row,SMILES,inhibition
1,C=CCn1c(=NC(=O)c2cccs2)sc2cc(NC(C)=O)ccc21,31.8% (active)
2,CCCCC(=O)N(C)c1c(CC)nc2c(OCc3ccc(S(C)(=O)=O)cc3)cccn12,8.04%
3,Cc1cc(C)nc(N/N=C/c2c(CO)cnc(C)c2O)n1,16.2%
4,CC(C)c1cc(C(=O)N/N=C/C(Br)=C/c2ccccc2)n[nH]1,36.9% (active)
5,Nc1ccc(-c2nnc(-c3ccc(-c4ccccc4)cc3)o2)cc1,49.1% (active)
6,CN(C)c1ccc(/C=N/NC(=O)c2ccc(Cn3cc(Br)cn3)o2)cc1,30.7% (active)
7,c1ccc2[nH]c(-c3nc4ccccc4[nH]3)nc2c1,36.1% (active)
8,CCc1c(C)nc(N)n2c(SCC(=O)NC3CCCCC3)nnc12,0%
9,O=C(OCCN1C(=O)c2ccccc2C1=O)[C@@H]1CC(O)CN1S(=O)(=O)c1ccccc1[N+](=O)[O-] (some centres undefined),3.16%
10,Cc1ccccc1NC(=O)Cc1nc(COC(=O)C(C)(C)Oc2ccc(Cl)cc2)cs1,-5.31%
11,O=C(CCN1C(=O)c2ccccc2C1=O)NCCCn1ccnc1,-1.58%
12,COc1ccc(C2=Nn3c(nnc3-c3ccccc3OC)SC2)cc1OC1CCCC1,31.1% (active)
13,Cc1nnc(Sc2nc3c(c(=O)[nH]c(=O)n3C)n2Cc2ccccc2)s1,3.35%
14,CCOC(=O)C1=C(O)/C(=C/c2cc(C)n(-c3ccccc3)c2C)N=C1C,2.64%
15,Cn1c(=NC(=O)c2cnccn2)sc2ccccc21,29.1%
16,CSC1=N/C(=C\C=C\c2cccs2)C(=O)S1,4.56%
17,O=C(Nc1ccc(N2CCOCC2)cc1)c1cccc2c(-c3ccc(F)c(F)c3)coc12,1.77%
18,Cc1csc(=O)n1CC(=O)Nc1ccc(S(C)(=O)=O)cc1,-3.52%
19,C/C(=N\NC(=S)NC1CCCCC1)c1ccc(C)o1,12.9%
20,COc1ccccc1CC(=O)Nc1ccc(S(=O)(=O)N2CCCC2)cc1,3.02%
21,O=C(/C=C/c1ccco1)NC(=S)N1CCCCC1,10.6%
22,CCN(/N=C/c1ccc(N(C)C)cc1)c1nc2ccccc2[nH]1,31.3% (active)

# Reference: PubChem BioAssay AID588335 (The Scripps Research Institute Molecular Screening Center, 2011)
